High-throughput results (PubChem)
This is a sample that favours compounds with a hit; in the whole collection about 12% have one here.
WT yeast gro inh – growth inhibition of WT yeast, mitochondrial fusion screen; inhibition, % at 10 µM; AID 1362; actives 2.1% (n = 190,000); mitochondrial fusion phenotypic screen, WT strain; in the data active = inhibition above about 58%; tested in S. cerevisiae
Insulin prom up – MIN6 insulin promoter up-regulation; actives 0.3% (n = 190,000); MIN6 insulin promoter-GFP reporter, high-content imaging; stronger effect = higher value; z-score at 5 µM;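 active = z-score above 3 at 5 µM with at least 500 cells counted in the well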
KCC2 mod – modulators of human KCC2 chloride dependent transport | KCC2 cells, thallium flux FluoZin-2 fluorescence | B-score of Tl+ flux slope (higher = more flux/activation; lower = inhibition) at 10 µM | actives 2.2% (n = 190,000) | AID 1456;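 active = thallium flux slope and its plate-corrected score both differing from the plate sample mean at a set confidence after two filtering rounds, in either direction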;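 note: slope of fluorescence scaled to starting intensity during 10 to 20 s after thallium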
ROMK primary – modulators of human ROMK potassium channel | B-score at 10 µM | P48048 | Tet-inducible ROMK, thallium flux fluorescence; actives lie on both sides | actives 2% (n = 130,000);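 active = signal ratio slope over the read window, or its plate-corrected B-score, at least 3 SD from the plate mean, either direction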;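 note: B-score of the F/F0 ratio slope over 7 to 12 s after thallium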
Target sequence (P48048 whole entry, looked up): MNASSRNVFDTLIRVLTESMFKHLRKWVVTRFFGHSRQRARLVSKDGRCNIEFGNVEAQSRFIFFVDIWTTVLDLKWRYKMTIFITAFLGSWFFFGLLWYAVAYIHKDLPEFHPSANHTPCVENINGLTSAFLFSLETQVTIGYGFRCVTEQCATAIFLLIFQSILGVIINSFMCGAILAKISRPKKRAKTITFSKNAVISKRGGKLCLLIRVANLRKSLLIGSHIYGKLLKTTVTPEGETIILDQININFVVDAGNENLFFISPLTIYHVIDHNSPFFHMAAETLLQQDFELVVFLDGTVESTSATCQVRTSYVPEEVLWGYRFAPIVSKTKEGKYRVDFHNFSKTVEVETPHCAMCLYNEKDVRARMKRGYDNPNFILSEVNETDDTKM
Lmaj promast – Leishmania major promastigote growth inhibition; Leishmania major promastigotes, resazurin fluorescence viability; inhibition, % at 10 µM; actives 9% (n = 200,000); in the data active = inhibition above about 50%;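 note: promastigotes grown with compound for 44 hours at 28 °C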
Insulin prom inh – TRM-6 insulin promoter activity inhibition; TRM-6 cells (human fetal islet line), insulin promoter-eGFP reporter, imaging; reporter expression induced with tamoxifen; actives 0.9% (n = 130,000); inhibition, % at 2 µM;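 active = inhibition above the mean plus 3 SD, with well images judged a real hit on visual review, cut at about 60% in these data, passing the limit was not always enough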
Hits are given with their value; n = inactive; x = not tested or not shown.

SMILES	WT yeast gro inh	Insulin prom up	KCC2 mod	ROMK primary	Lmaj promast	Insulin prom inh
Cn1c(CC(=O)NCCO)c(Sc2ccccc2)c2ccccc21	n	n	n	n	n	n
CC(C)c1ccccc1NC(=O)COc1ccc(C(=O)NCCc2ccccc2)cc1	n	n	n	n	71	n
C=CCC(O)(CCN1CCCCC1)c1ccccc1 (stereo not given)	n	n	n	x	n	n
CCCCc1nc2ccccc2[nH]1	n	n	n	n	n	89
COc1ccc(NC(=O)c2ccc(Br)o2)c([N+](=O)[O-])c1	n	n	n	x	n	x
CC(=O)Nc1ccc(N(C(=O)Cc2c[nH]c3ccccc23)C(C(=O)NC2CCCCC2)c2ccco2)cc1 (stereo not given)	n	n	n	n	60	n
CC1CCCN(C(=O)Cc2cn(Cc3cccc(Cl)c3)c3ccccc23)C1 (stereo not given)	73	n	n	x	97	n
COc1ccc(NC(=O)C23CC4CC(C2)CC(c2ccccc2)(C4)C3)c(OC)c1	n	n	n	x	n	x
Cc1cccc(OCCOc2ccccc2C=C(C#N)C#N)c1	n	n	n	x	93.9	n
CSc1cccc(NS(=O)(=O)c2ccccc2)c1	n	n	n	x	n	n
COc1ccc(CN(Cc2ccccn2)S(=O)(=O)c2ccc(-n3cnnn3)cc2)cc1	n	x	n	n	n	x
c1ccc(COn2c(-c3ccccc3)nc3c2CCc2nonc2-3)cc1	n	n	x	n	n	n
O=C(CSc1nnnn1-c1ccccc1)NC1CCCc2ccccc21 (stereo not given)	n	n	n	x	n	x
Cn1c(Oc2ccccc2NCc2cc(Br)ccc2O)cc(=O)n(C)c1=O	n	n	n	x	99	n
CCOc1cc(C(=O)OCC(=O)c2c(C)[nH]c3ccccc23)ccc1OCC(=O)N1CCOCC1	n	n	n	x	n	x
CCC(C)NCCOc1ccc(C)cc1[N+](=O)[O-] (stereo not given)	n	n	n	n	n	x
O=C(/C=C/c1ccc(Cl)cc1)NC(=S)NN1CCCCC1c1cccnc1 (stereo not given)	66	x	6.2	x	91	n
Cc1ccc(C)c(-c2cc(C(=O)Nc3nccs3)c3ccccc3n2)c1	61	n	n	x	n	n
CC(C)c1ccc(-c2cc(C(=O)N3N=C(C(F)F)CC3(O)C(F)F)c3ccccc3n2)cc1 (stereo not given)	87	n	n	n	93	n
COc1ccc(/C=N\NC(=O)c2ccc(=O)[nH]n2)cc1O	n	n	n	x	n	x
Cc1cc(Nc2ccc3c(c2)OCCO3)c2cc(Cl)ccc2n1	n	n	n	n	100	x
COc1cc2c(cc1OC)CN(C(=S)Nc1ccc(C)cc1C)CC2	n	n	n	n	n	n
CCOC(=O)c1c(N=CN(C)C)c(C#N)n2c1CCC2	n	n	x	x	n	x
S=c1[nH]nc(COc2ccccc2)n1Cc1ccccc1	n	n	n	n	n	n
COc1ccc(NC(=S)N2CCC(N(C)CCN3CCOCC3)CC2)cc1Cl	n	n	n	n	76	n
SMILES	WT yeast gro inh	Insulin prom up	KCC2 mod	ROMK primary	Lmaj promast	Insulin prom inh
COc1ccc(/C=N/c2oc(C)c(C)c2C#N)c(OC)c1	n	n	n	x	n	x
Cc1ccc(Cl)cc1N1CCN(C(c2ccc(C#N)cc2)c2nnnn2C2CCCC2)CC1 (stereo not given)	n	n	x	n	71	n
O=C(NNC(=O)C(c1ccccc1)c1ccccc1)c1ccccn1	n	n	n	n	99	x
NCCCCCc1nnc(SCc2ccc(Cl)c(Cl)c2)o1	n	n	n	x	100	n
c1ccc(CN2CCC(Nc3ncnc4sccc34)CC2)cc1	n	n	n	n	n	x
CCOC(=O)c1cc(-c2ccc(C)cc2)n(CCC(=O)N2CCN(c3ccccn3)CC2)c1C	n	n	n	x	90	n
O=C(c1ccccc1)c1cn[nH]c1-c1ccccc1O	n	n	n	x	n	n
O/N=C/c1ccn(-c2ccc(Br)cc2)c1	n	n	n	n	92.2	n
O=C(O)C(Cc1ccccc1)N1C(=O)/C(=C/c2ccccc2)SC1=S (stereo not given)	n	n	n	n	n	n
COc1ccc(N2CCN(C(=O)CN(c3ccc(Br)cc3)S(C)(=O)=O)CC2)cc1	n	n	n	n	n	75
CCOc1[nH]n(-c2ccc(Cl)cc2)c(=O)c1C=Nc1ccc(Cl)cc1	n	n	n	x	n	n
CCC(=O)N(Cc1c(C)nn(-c2ccccc2)c1Cl)c1ccc(Cl)cc1	n	n	n	n	64.7	x
COc1ccc(/C=N/NC(=O)c2ccn[nH]2)cc1COc1ccc(Cl)cc1Cl	73	n	x	x	n	n
Cc1nnc(-c2cnn(C)c2N)n1Cc1cccc(Cl)c1	n	n	x	n	n	89
CCCC[C@@H]1CNC(=O)C(=O)N1CC(C)(C)C	x	n	n	x	x	x
